HepG2 viability: HepG2 cytotoxicity, counter-screen for TGF-b inhibitors; hit rate 0.76% among 410,000; HepG2 CAGA-GFP viability, ATP luminescence, 18 h; Potency, µM (titrated, usually from 46.1 µM), without a hit: at the highest dose activity change, negative = cytotoxicity, actives largely listed as cytotoxic; note: potency is the fitted concentration of half-maximal effect
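CellTiter-Glo luminescence gave cytotoxicity after 18 hours at 37 degrees C. The cells were HepG2 CAGA-GFP in 1% FBS DMEM, stimulated with 500 pg/mL TGF-beta after compound addition. %Activity was normalised to no-cell wells (complete cell-killing) and DMSO (no toxicity), and curves were fitted and classified.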
DRD3 antagonist: blocks the human D3 dopamine receptor. hit rate 2.5% among 360,000. D3R cells, DiscoveRx beta-arrestin luminescence, antagonist mode; stronger effect = lower value. max response, negative = inhibition, %. AID 652054; in the data active = max response below about -50%; inconclusive = no clear call, values can overlap the other calls; note: % is set by controls: 0 for no effect and ±100 for the full control effect
Target sequence (P35462 whole entry, looked up): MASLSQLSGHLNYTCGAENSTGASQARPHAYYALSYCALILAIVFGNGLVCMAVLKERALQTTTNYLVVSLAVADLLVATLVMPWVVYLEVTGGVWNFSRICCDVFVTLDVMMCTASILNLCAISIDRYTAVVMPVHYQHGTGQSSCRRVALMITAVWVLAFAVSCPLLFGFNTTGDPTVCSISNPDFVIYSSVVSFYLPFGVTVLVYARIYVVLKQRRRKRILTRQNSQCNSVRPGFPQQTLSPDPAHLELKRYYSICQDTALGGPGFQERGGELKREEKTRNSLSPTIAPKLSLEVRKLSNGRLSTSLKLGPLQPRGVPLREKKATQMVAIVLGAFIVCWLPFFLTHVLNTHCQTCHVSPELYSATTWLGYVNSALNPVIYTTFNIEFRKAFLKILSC
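Cells plated overnight at 1500 cells/well, then exposed to library compounds with dopamine controls for 90 minutes at 37 degrees C. DiscoveRx reagent added for 30–60 minutes at room temperature; luminescence read, quantitative HTS format.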
ATXN2 expr inh: reduces ATXN2 reporter expression in HEK-293 cells; AID 1745845; hit rate 0.72% among 360,000; HEK-293 ATXN2-luciferase reporter, luminescence, 24 h; Potency, µM (top dose mostly 57 µM), without a hit: at the highest dose activity change, negative = inhibition, actives largely listed as inhibitors; note: potency is the fitted concentration of half-maximal effect; % is set by controls: 0 for no effect and ±100 for the full control effect; nearly all actives have a fitted effect of over 55% in size
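qHTS (up to 57 uM final) was run with 24 h compound exposure of reporter cells at 37 °C. Each well was multiplexed: SteadyGlo luminescence measured ATXN2-luciferase expression after a fluorogenic Gly-Phe-AFC viability readout (25 uM final).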
ATXN viability: cell viability loss in ATXN counter-screen | S2 cells (HEK-293 line with an ATXN2-luciferase reporter) viability, CellTiter-Fluor protease fluorescence, 24 h | Potency, µM (series often up to 56.7 µM), usual class: cytotoxic | hit rate 0.49% among 400,000 | AID 651635; note: potency is the fitted concentration of half-maximal effect; nearly all actives have a fitted effect of over 40% in size
TGFb SMAD3 inh: TGF-b pathway inhibition; HepG2 CAGA-GFP TGF-b/SMAD3 reporter, GFP fluorescence, 18 h; TGF-beta stimulated, 500 pg/mL final; Potency, µM (highest dose often 46.1 µM), inactives show top-dose activity, negative = inhibition, hits mostly inhibitors; hit rate 1.2% among 410,000; note: potency is the fitted concentration of half-maximal effect; % is set by controls: 0 for no effect and ±100 for the full control effect; nearly all actives have a fitted effect of over 65% in size
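HEPG2 CAGA-GFP reporter cells (1000/well, DMEM with 1% FBS) received compounds, then recombinant TGF-beta at 500 pg/mL final for 18 hours at 37 degrees C. Per-cell GFP summed per well was normalised to unstimulated and stimulated DMSO controls before curve fitting.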
DRD3 agonist: D3 dopamine receptor (human) agonism. max activation, %. hit rate 0.58% among 410,000. D3R DiscoveRx beta-arrestin cells, luminescence, 90 min. P35462; in the data active = max activation above about 30%; note: 0% is about no effect
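Agonist mode: compounds and dopamine controls were applied to plated cells for 90 min at 37 degrees C after an overnight attachment at 1500 cells/well. Luminescent read-out followed 30 - 60 minutes at room temperature with DiscoveRx detection reagent.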
The depositor's hits bear a star; i = inactive; ? = inconclusive; nt = no result given. The list is not random: actives were taken first. Their share in the collection is about 4.7%. Unless noted, calls come from the whole dose curve; as a rule, active = well fitted curve in the direction sought with a large enough effect; inconclusive = small, poorly fitted or top-dose-only effect, or another doubt; inactive = no such curve, though single readings can be large; an effect the other way counts as inactive or inconclusive.

SMILES | HepG2 viability | DRD3 antagonist | ATXN2 expr inh | ATXN viability | TGFb SMAD3 inh | DRD3 agonist
CCN(CC)C(=O)Nc1ccc(C(=O)OC)cc1 | 6.6% | -69.0* | 10.5% | i | -0.9% | 0.5
Cc1ccc(N2CCN(C(=O)c3noc4c3COc3ccc(C)cc3-4)CC2)c(C)c1 | -9.2% | nt | 7.8% | i | 0.4% | -0.7
CSC1(SC2=NCCN2)SC2(NCCN2)S1 | -14.6% | -2.0 | ? | ? | 12.6µM* | 4.4
COc1ccccc1OCc1ccc(C(=O)N2N=C(C(F)F)CC2(O)C(F)F)o1 (stereo unspecified) | -0.1% | 2.6 | 14.0% | i | 7.7% | 4.0
CSc1ccc(CCNC(=O)Cn2ncc3c(=O)oc4ccc(C)cc4c32)cc1 | -12.6% | nt | nt | nt | -8.2% | -1.4
C(=C\c1ccccc1)/CN1CCN(C(c2cc3ccccc3o2)c2nnnn2C2CCCC2)CC1 (stereo unspecified) | -36.5% | -98.4* | 5.0% | i | -3.5% | -9.4
CCOC(=O)C1CCN(C(=O)CSc2n[nH]c(-c3ccc(OC)cc3)n2)CC1 | -7.4% | nt | nt | nt | -25.3% | 10.0
Oc1[nH]c2ccccc2c1N=NC(=S)N1CCOCC1 | 3.16µM* | -14.3 | nt | 3.16µM* | 7.08µM* | -12.1
CCCCCCCCCCCCCC[N+](C)(C)Cc1ccccc1 | -98.1% | nt | 35.5µM* | 35.5µM* | ? | 9.3
COc1ccc(S(=O)(=O)N2CCCCC2)cc1NC(=O)c1ccc([N+](=O)[O-])o1 | -0.1% | -1.0 | 2.6% | i | -9.5% | -5.9
COc1ccccc1-c1noc(CCC(=O)N2CCN(c3cc(C)ccc3C)CC2)n1 | 4.4% | 63.8 | -36.7% | i | ? | 48.7*
O=C(OCc1cn([C@H]2CN(CC3CCCCC3)[C@@H](c3ccccc3)C[C@@H]2O)nn1)c1ccccc1 | -7.0% | 11.6 | 3.4% | i | -1.8% | 4.6
Cc1ccc(C)c(Sc2ccc(NC(=O)CCN3C(=O)NC4(CCCC4)C3=O)cc2)c1 | 15.8µM* | -0.8 | ? | ? | ? | 0.1
O=C(Cn1c(=O)ccc2cc(S(=O)(=O)N3CCCC3)ccc21)Nc1ccccc1 | -0.8% | nt | -14.2% | i | 7.3% | -8.0
COc1ccc(C=CC(=O)Nc2ccccc2C(=O)O)cc1OC | nt | nt | 0.968µM* | nt | nt | nt
COc1ccc(/C=C/C(=O)c2cc(F)ccc2OC(=O)c2ccccc2OC)cc1OC | -73.7% | -5.9 | ? | ? | 11.2µM* | -4.7
COc1ccc(CCNC(=O)CCc2c(C)c3cc4c(C)coc4cc3oc2=O)cc1 | -24.7% | nt | 6.5% | i | -16.2% | 6.9
Clc1ccc(CN2CCCCCCC2)cc1Cl | 6.1% | -90.5* | -11.4% | i | -3.0% | -1.0
CCC(=O)Nc1nc2ccccc2n1CCN(C)C | -1.4% | -81.2* | -11.8% | i | -14.1% | -0.7
O=[N+]([O-])c1ccc(/C=N/Nc2ncccc2[N+](=O)[O-])s1 | 5.01µM* | -20.7 | -5.1% | i | -17.2% | -6.2
O=C(NN1CCCC1)NS(=O)(=O)c1ccc(Cl)cc1 | nt | nt | 6.6% | i | nt | 1.8
Cc1ccc2nc(-c3ccc(Cl)cc3)c(CC3CCCCC3)n2c1 | -42.3% | 10.5 | 8.1% | ? | -29.1% | -1.7
Oc1cc(-c2cccs2)cc2c1OCCN(Cc1cn[nH]c1-c1ccc(Cl)cc1)C2 | nt | nt | nt | i | nt | nt
COc1ccccc1N1CCN(c2ncnc3c2cnn3-c2cccc(Cl)c2)CC1 | 4.8% | nt | 3.3% | i | 21.1% | 14.5
Nc1[nH]c(=S)[nH]c(=O)c1N=O | -25.7% | nt | nt | nt | 5.1% | nt
SMILES | HepG2 viability | DRD3 antagonist | ATXN2 expr inh | ATXN viability | TGFb SMAD3 inh | DRD3 agonist
Cc1ccc(S(=O)(=O)N2CCOCC2)cc1C(=O)OCc1nnc(-c2ccccc2)o1 | 0.1% | 0.0 | -1.8% | i | -8.8% | 16.3
COC(=O)c1ccccc1NC(=O)Cn1c(=O)n(CCCCC(=O)NCc2ccc3c(c2)OCO3)c(=O)c2ccccc21 | 0.9% | nt | 0.2% | i | -13.9% | 4.1
Cc1nonc1OCCN1CCN(c2ccccc2[N+](=O)[O-])CC1 | 3.3% | -58.2* | -8.5% | i | -1.2% | -9.0
COC(=O)C1CCCCN1Cc1ccc2c(c1)CN(C(=O)c1csc(-c3cccs3)n1)CCO2 (stereo unspecified) | nt | nt | nt | i | nt | nt
C=CCc1ccc(OC(=O)NC2CCCCC2)c(OC)c1 | 3.3% | -4.1 | 34.7% | i | 0.7% | 9.2
Cc1ccc(NC(=O)CSc2nc3c(sc4ccccc43)c(=O)n2CCCC(=O)NC2CCCC2)cc1C | -4.9% | nt | nt | nt | -5.9% | -7.1
O=C1CS/C(=C\[N+](=O)[O-])N1c1ccccc1 | -20.4% | -70.8* | -3.1% | i | -7.3% | -4.0
Cc1ccc(NC(=O)C2CCN(S(=O)(=O)c3c(C)noc3/C=C/c3cccs3)CC2)cc1F | -26.0% | nt | nt | nt | ? | -6.9
CCOc1ccc(NCC(=O)N/N=C/C=C/c2ccccc2)cc1 | -18.7% | 20.3 | nt | i | 2.4% | 0.8
Cc1ccc(/C=C/C(=O)c2ccccc2)cc1 | nt | -12.2 | 0.0% | i | ? | -2.7
COc1ccc(-c2[nH][nH]c(=O)c2NC(=O)c2ccc(C)cc2)cc1 | 3.8% | -84.5* | 12.2% | i | -19.8% | -10.6
COc1ccccc1NS(=O)(=O)c1cc(C(=O)NC2CCN(Cc3ccccc3)CC2)ccc1C | -35.1% | -92.0* | ? | i | ? | -15.0
CC(=O)OCC(=O)[C@@]1(O)CC[C@@H]2[C@H]3CCC4=CC(=O)CC[C@]4(C)[C@]3(F)[C@@H](O)C[C@@]21C | nt | nt | nt | i | nt | nt
O=C(OCc1ccccc1Cl)c1ccc(-c2nnn(Cc3ccccc3)n2)cc1 | 1.2% | nt | -3.5% | i | 0.0% | 2.4
Cc1ccc(OCCCCn2nnc3sc4c(c3c2=O)CCC(C)C4)cc1 (stereo unspecified) | -5.2% | nt | 15.2% | i | -6.6% | 6.8
CCC1(C2CCN(C(=O)c3ccccc3C(C)=O)CC2)NC(=O)N(CCc2scnc2C)C1=O (stereo unspecified) | nt | nt | nt | i | nt | nt
COCc1ccc(-c2c(-c3ccc(OC)cc3)oc(=O)c3cc(OC)c(OC)cc23)cc1 | -1.4% | 97.7 | 29.7% | i | -23.8% | 34.0*
COC(=O)Nc1ncc(CN2CCC(c3ccccc3)CC2)s1 | -22.4% | -54.3* | 4.0% | i | 16.1% | 9.7
O=C1Nc2ccc([N+](=O)[O-])cc2OC1CCN1CCOCC1 (stereo unspecified) | -10.7% | 38.4 | 5.3% | ? | 12.8% | 11.3
Cc1nnc(NC(=O)c2sc3ccccc3c2Cl)s1 | -21.5% | -73.3* | ? | i | -1.0% | -9.6
CCOc1cc(C(=O)N(Cc2nc(-c3ccc(C)cc3)no2)C(C)C)cc(OCC)c1OCC | -29.6% | nt | 1.3% | i | ? | -12.8
Cc1ccc(CNc2ncnc3sc(C(=O)N4CCCC(C(N)=O)C4)c(C)c23)o1 (stereo unspecified) | nt | nt | nt | i | nt | nt
COC(=O)c1cc(Cl)ccc1NS(=O)(=O)C(F)(F)F | nt | nt | 10.7% | i | nt | nt
